Only some compounds are listed: those with a hit (about 2.4% of all), similar ones and a draw of the others.
M1 PAM – human M1 muscarinic receptor positive allosteric modulators, primary screen, CHO-K1 cells, Fluo-8 calcium fluorescence, 1536-well; activation, % at 3 µM; actives 0.088% (n = 360,000); CHO-K1 hM1, ACh EC20; 0% = ACh EC20, 100% = maximal ACh; in the data active = activation above about 19%, passing the limit was not always enough
Target sequence (P11229 whole entry, looked up): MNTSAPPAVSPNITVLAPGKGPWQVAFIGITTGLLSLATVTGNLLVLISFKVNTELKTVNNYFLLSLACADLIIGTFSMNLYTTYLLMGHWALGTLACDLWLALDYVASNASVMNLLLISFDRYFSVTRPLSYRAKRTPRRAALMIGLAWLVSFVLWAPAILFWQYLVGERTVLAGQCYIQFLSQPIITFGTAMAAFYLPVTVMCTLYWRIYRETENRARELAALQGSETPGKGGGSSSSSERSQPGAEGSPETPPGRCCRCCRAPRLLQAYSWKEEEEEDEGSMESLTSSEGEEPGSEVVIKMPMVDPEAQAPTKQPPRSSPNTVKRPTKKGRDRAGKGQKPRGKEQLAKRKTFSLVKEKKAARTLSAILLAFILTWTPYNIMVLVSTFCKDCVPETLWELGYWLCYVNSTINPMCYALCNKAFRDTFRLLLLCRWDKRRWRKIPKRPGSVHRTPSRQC
CHO-K1 Ca antag – counter-screen for M1 antagonists: effect in parental CHO-K1 cells | ATP-induced calcium, Fluo-8 fluorescence | inhibition, % at 3 µM | actives 0.6% (n = 360,000);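 active = inhibition above a per-plate cutoff, the plate's mean sample inhibition plus 3 SD, cut at about 24% in these data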;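 note: 0% = DMSO plus EC80 ATP and 100% = DMSO alone without ATP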
M1 antag – human M1 muscarinic receptor antagonists, primary screen, CHO-K1 cells, Fluo-8 calcium fluorescence, 1536-well. Muscarinic acetylcholine receptor M1 (Homo sapiens), P11229. CHO-K1 hM1, ACh EC80 antagonist. inhibition, % at 3 µM. actives 1.3% (n = 360,000);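 active = percent inhibition above its own plate's cutoff, namely the mean of that plate's compound wells plus 3 SD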;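 note: peak over basal fluorescence ratio during 140 s after agonist addition; 0% = ACh EC80 plus DMSO and 100% = DMSO alone without agonist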
M1 ag parental – counter-screen for M1 agonists: effect in parental CHO-K1 cells | Fluo-8 calcium fluorescence; scaled to maximal ATP response, vehicle zero | activation, % at 3 µM | actives 0.48% (n = 360,000); in the data active = activation above about 15%;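 note: untransfected CHO-K1 host cells lacking M1 receptor as counterscreen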
CHO-K1 Ca PAM – nonselective calcium activators in parental CHO-K1 cells, primary screen, counter-screen for M1 PAM project, cell-based, Fluo-8 calcium fluorescence, full deck, 1536-well | ATP EC20; 0% at ATP EC20, 100% at ATP max | activation, % at 3 µM | actives 0.02% (n = 360,000) | AID 602247, 2012;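 active = activation above the run cutoff, the mean activation of all test compounds plus 3 SD, cut at about 40% in these data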;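 note: peak over basal fluorescence ratio in a 140 s read after ATP addition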
CHRM1 agonist – human M1 muscarinic receptor agonists, primary screen, Fluo-8 calcium fluorescence, CHO-K1 cells, HTS; AID 588814, 2011; Muscarinic acetylcholine receptor M1 (Homo sapiens), P11229; actives 0.33% (n = 360,000); activation, % at 3 µM; CHO-K1 hM1, agonist mode; 0% DMSO, 100% acetylcholine EC100;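 active = activation above the run's mean compound activation plus 3 SD, cut at about 16% in these data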;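 note: peak over basal fluorescence ratio within a 140 s kinetic read after compound addition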
Starred values were filed as active, the others as inactive; . = no result shown.

SMILES	M1 PAM	CHO-K1 Ca antag	M1 antag	M1 ag parental	CHO-K1 Ca PAM	CHRM1 agonist
COc1ccccc1C(CNC(=O)c1ccco1)N1CCCC1 (stereo not given)	-30	-3	73*	0	-18	-8
Cc1nc(NC(=O)CSc2nc3ccccc3s2)sc1C(=O)N(C)C	25*	-11	-20	3	6	1
Cc1c(C(=O)NC2CCCCC2C)oc2ccccc12 (stereo not given)	9	-8	-22	0	20	-3
CC1(C)CC(=O)c2ccc(OCc3ccc([N+](=O)[O-])cc3)cc2O1	1	30*	-8	0	-20	-4
Cc1ccsc1C(=O)N1CCCC(C)(C(=O)NS(=O)(=O)C2CC2)C1 (stereo not given)	7	-8	-11	0	21	-2
Cc1cc(C)n(CCC(=O)Nc2ccc3c(c2)OCCO3)n1	11	7	-8	0	9	-1
Cc1ccc(S(=O)(=O)NCC(C)n2cncn2)cc1 (stereo not given)	0	-5	-2	0	-11	-1
OC(C#CCN1CCOCC1)(c1ccccc1)C1CC1 (stereo not given)	9	-5	-11	1	14	-3
CC[N+](C)(C)CC/C=C1/c2ccccc2Sc2ccc(Cl)cc21	-24	0	100*	1	-6	-6
CCN(CC)c1ccc(/C=C(\C#N)c2ccccn2)cc1	-13	26*	10	1	-16	-6
COc1cccc(CN2CCSCC2)c1OC	-2	25*	13	0	-26	-5
COc1ccc(Sc2ccc(NC(=O)c3ccccc3Cl)cc2C#N)cc1	-4	-9	-22	1	8	0
Cc1cc(C(=O)NC2CCCc3c2cnn3-c2ccc(C)c(C)c2)n(C)n1 (stereo not given)	-11	25*	44*	13	-26	2
Cn1cnc([N+](=O)[O-])c1Oc1ccc2ccccc2c1	18	-12	-13	2	16	-1
COc1ccc(C(=O)Nc2nnc(CCc3ccccc3)s2)c(OC)c1	-4	35*	13	0	-21	-4
CCCCCn1c(=S)[nH]c2cc(C(=O)N3CCN(C(=O)OCC)CC3)ccc2c1=O	-3	-3	-1	2	11	-10
Cc1ccc(C(=O)NC(=S)N2CCN(c3ccc([N+](=O)[O-])cc3)CC2)cc1	2	-6	-10	-1	13	-10
O=c1c2ccccc2on1-c1ccccc1	0	13	-3	0	-6	-7
CCOC(=O)c1cnc2nc[nH]n2c1=O	11	-9	-12	0	21	-4
COc1ccc(-c2oc3c(c2C#CC(C)(C)O)C(OCCO)CC3)cc1 (stereo not given)	.	-13	.	1	14	.
CCOC(=O)c1sc(=S)n(-c2ccc(Cl)cc2)c1C	1	3	-3	0	-2	-5
O=C(NCCc1ccccn1)c1nc(Cn2cc(Br)cn2)no1	22	1	-16	0	0	-1
Cc1ccc(C2(c3ccc(C)cc3)CC2C(=O)Nc2ccc([N+](=O)[O-])cc2O)cc1 (stereo not given)	-20	18	25*	9	0	3
CCOC(=O)C1CCC(CNCc2ccc(Cl)cc2)CC1 (stereo not given)	-20	-14	45*	1	27	-10
CN(C(=O)c1ccc(NC(=O)Cc2ccc(NC(=O)C3CCCN(C(=O)C4CC4)C3)cc2)cc1)C1CCCC1 (stereo not given)	8	-19	-16	0	9	-4
SMILES	M1 PAM	CHO-K1 Ca antag	M1 antag	M1 ag parental	CHO-K1 Ca PAM	CHRM1 agonist
Cn1nc(C(C)(C)C)c([N+](=O)[O-])c1C(=O)N1CCCCCC1	9	-5	-6	3	3	-3
O=C(Nc1c(F)cc(F)cc1Br)c1cc(-c2ccc(O)cc2)on1	2	7	-2	3	3	18*
Cn1c(=O)c(NCCO)c2c3c(cccc31)C(=O)c1ccccc1-2	-16	18	6	34*	-3	70*
CC(Oc1ccc(F)cc1)C(=O)Nc1ccc(S(=O)(=O)NC2=NCCCCC2)cc1 (stereo not given)	3	2	-4	5	-11	24*
Cc1ccc(C(C(=O)NC2CCCC2)N(Cc2ccc3c(c2)OCO3)C(=O)c2snc(C(N)=O)c2N)cc1 (stereo not given)	-18	3	24*	1	-5	-5
COc1ccccc1/C=C/CN1CCC(Oc2ccc(C(=O)N3CCCC3)cc2)CC1	-23	26*	73*	0	-30	-6
COc1ccc(CC2SC(N)=NC2=O)cc1 (stereo not given)	10	-6	-14	1	17	0
CCc1ccc2[nH]c(=O)c(CN(Cc3ccccc3)C(=O)Nc3ccccc3OC)cc2c1	0	-14	-8	0	13	-3
O=c1oc(=S)oc2c1[C@H](c1ccc(Cl)cc1)O[C@H](C1CC1)C2	.	-19	.	0	15	.
CCOC(=O)c1sc(-c2ccccn2)nc1C	7	-2	-8	16*	17	-6
COc1ccc(-c2nnc(SCC(=O)Nc3ccccc3)n2C)cc1	-14	12	13*	-1	-7	-8
CC[C@H]1O[C@H](C)CC2=C1C(=O)OC(C)(C)O2	.	-8	.	1	7	.
O=C(Nc1ccc(Cl)cc1)C1Cc2c(-c3cccc(F)c3)ccnc2O1 (stereo not given)	3	-5	-4	0	14	-3
O=C(CN1CCOCC1)N1c2ccccc2Sc2ccc(Cl)cc21	-17	-12	20	2	24	-8
CCOC(=O)c1nn(-c2ccc(F)cc2)c(=O)c2c(N)scc12	17	-4	-6	0	20	-6
CCCc1ccc(C(C)NC(=S)NCc2ccc(F)cc2)cc1 (stereo not given)	-17	16	44*	17*	-10	7
CCN(CC)CCCNc1ncnc2scc(-c3ccc(F)cc3)c12	-20	-13	34*	0	16	-9
CCc1ccc(C(=O)Cc2cc3cccc(OC)c3oc2=O)cc1	9	1	-17	2	-15	-2

Screens (PubChem)
